The values below come from PubChem BioAssay AID588591 (National Center for Advancing Translational Sciences (NCATS), 2011).

Among all 390,000 compounds or so, about 4,700 (1.2%) were called active. Another 4% or so got no clear call; they are omitted. The sample as a whole holds a higher share of actives than the screen did. Unmarked numbers belong to inactive results. Calls come from the whole dose curve; as a rule, active = well fitted inhibition curve with a large enough effect; inconclusive = small, poorly fitted or top-dose-only effect, or another doubt; inactive = no such curve, though single readings can be large or run the other way.
% is set by controls: 0 for no effect and ±100 for the full control effect; potency is the fitted concentration of half-maximal effect.

DNA polymerase eta (Homo sapiens), sequence (Q9Y253 whole entry, looked up): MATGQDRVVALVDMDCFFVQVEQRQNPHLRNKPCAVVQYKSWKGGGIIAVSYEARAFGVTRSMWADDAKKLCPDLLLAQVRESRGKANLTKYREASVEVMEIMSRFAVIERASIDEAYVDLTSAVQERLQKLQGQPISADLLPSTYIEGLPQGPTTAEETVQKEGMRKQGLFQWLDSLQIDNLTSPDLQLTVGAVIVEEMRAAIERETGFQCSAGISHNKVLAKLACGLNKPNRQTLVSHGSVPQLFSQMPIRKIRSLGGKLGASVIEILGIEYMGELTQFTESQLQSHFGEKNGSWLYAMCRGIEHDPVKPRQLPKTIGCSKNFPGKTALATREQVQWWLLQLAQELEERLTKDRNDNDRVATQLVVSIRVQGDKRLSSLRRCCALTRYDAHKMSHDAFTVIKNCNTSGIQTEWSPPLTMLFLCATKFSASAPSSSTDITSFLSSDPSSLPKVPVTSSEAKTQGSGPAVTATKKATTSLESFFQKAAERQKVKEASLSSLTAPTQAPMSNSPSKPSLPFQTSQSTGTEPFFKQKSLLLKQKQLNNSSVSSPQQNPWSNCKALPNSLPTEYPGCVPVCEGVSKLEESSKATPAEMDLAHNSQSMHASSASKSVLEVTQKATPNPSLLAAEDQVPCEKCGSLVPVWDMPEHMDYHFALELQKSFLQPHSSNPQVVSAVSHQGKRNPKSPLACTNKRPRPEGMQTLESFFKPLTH

The target of this assay is DNA polymerase eta (Homo sapiens) (UniProt Q9Y253). Briefly: qHTS for Inhibitors of Polymerase Eta. To be noted: recombinant Pol eta, fluorescent DNA replication assay; series mostly up to 114 µM; activity change, negative = inhibition: at the top concentration. The procedure, abridged:
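Pol eta (10 nM) was preincubated with compounds for 15 min at room temperature, after which fluorescent replication substrate (50 nM final) was added to start the reaction. Fluorescence was read kinetically at 0 and 10 min.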
As for `CN(C)c1ccc(/C=C2\CC3C4CC=C5CC(O)CCC5(C)C4CCC3(C)C2=O)cc1` (stereo unspecified), the “activity change, negative = inhibition” value was 1.76%. The same measure, in the same setting: the result for `CN1CCN(/N=C/c2c[nH]c3ccccc23)CC1` reads -23.5%.

With `O=C1NC(=O)N(c2ccccc2)C(=O)/C1=C/c1ccc([N+](=O)[O-])s1`, the Potency is 10 µM (active). Turning to `COc1ccc(C2C=C(C)Oc3c2c(=O)oc2ccccc32)cc1OC` (stereo unspecified), the “activity change, negative = inhibition” value was 1.27%. Still for that read-out and setting: the result for `CCOC(=O)C(O)(c1ccc(N)c(OC)c1)C(F)(F)F` (stereo unspecified) reads -15.8%. On to `CC(C)c1ccc(OCC(=O)N2CCN(C)CC2)c(Br)c1`, for which the “activity change, negative = inhibition” value was 1.25%. Consider `CCCCN1C2CCC1CC(OC(c1ccc(F)cc1)c1ccc(F)cc1)C2` (stereo unspecified), for which the “activity change, negative = inhibition” value is -6.59% [at 57.1 µM]. As to `Cc1cc2ccccn2c1C(C[N+](=O)[O-])c1c(F)cccc1Cl` (stereo unspecified), the “activity change, negative = inhibition” value was -12.9%. As to `C[C@@H]1C[C@@H]2O[C@H]2/C=C\C=C\C(=O)Cc2c(Cl)c(O)cc(O)c2C(=O)O1`, the Potency was 10 µM (active).

As for `C[C@H]1CN([C@@H](C)CO)C(=O)CCCn2nncc2CO[C@H]1CN(C)C(=O)Oc1ccccc1`, the “activity change, negative = inhibition” value was -7.47%. Same read-out and setting: next, `O=C(O)C1C2CCC(O2)C1C(=O)O` (stereo unspecified): -2.24% [at 57.1 µM]. Turning to `COc1ccc(C(=O)CC2C(=O)N(C)C(=O)N(C)C2=O)cc1`, the “activity change, negative = inhibition” value was -4.75%. For `CN1CCc2nc(SC(C(=O)O)c3ccccc3)c(C#N)c(-c3cccs3)c2C1` (stereo unspecified), the Potency was 31.6 µM (active). For `COC(=O)C(O)(c1ccc(NC(=O)c2ccco2)c(OC)c1)C(F)(F)F` (stereo unspecified), the “activity change, negative = inhibition” value was -12.3%.

Turning to `CCN(CC)C(=O)c1ccc(NC(=O)c2sccc2-c2ccccc2)cc1`, the “activity change, negative = inhibition” value was -7.87%. On the same count and under the same terms, next, `C=CCN(CC=C)C(=O)Nc1ccc(OCC)cc1`: -2.67%; `COc1cccc(CN2CCCC(C(=O)c3ccccc3SC)C2)c1O` (stereo unspecified): -19%. For `Cn1c(O)c(C=NCCN2CCNCC2)c(=O)n(C)c1=O`, the “activity change, negative = inhibition” value is -5.18%. On to `Cn1cc(C(=O)OCC(=O)N2CCCC2)c2ccccc21`, for which the “activity change, negative = inhibition” value was -7.55%. `COC(=O)C1=C(c2cc3ccccc3s2)C[C@@H]2CC[C@H]1N2C(=O)NC(C)C`: the “activity change, negative = inhibition” value was -1.91%.

Turning to `CCOc1ccc(-c2cc(C)n3nc(C(=O)Nc4ccc(C)c(C)c4)cc3n2)cc1`, the Potency was 70.8 µM (active). As for `Cc1ccc(P(=S)(c2ccc(C)o2)N2CCOCC2)o1`, the “activity change, negative = inhibition” value was 0.879%. The same measure, in the same setting: the result for `COc1cccc(OC)c1C(=O)NC(=S)N1C[C@H]2C[C@H](C1)c1cccc(=O)n1C2` reads -12.9%. On to `O=C(Nc1ccc(Cl)cc1C(=O)c1ccccc1)c1cc(Cl)cc(Cl)c1`, for which the “activity change, negative = inhibition” value is -12%. The same measure, in the same setting: next, `COC(=O)C1=C(c2c(C)noc2C)C[C@@H]2CC[C@H]1N2C(=O)NCc1ccc2c(c1)OCO2`: -20.6%.

As to `Cc1ccc(-n2c(/C=C/c3cccc(C(F)(F)F)c3)nc3ccccc3c2=O)cc1`, the “activity change, negative = inhibition” value is -2.12%. Regarding `O=C1NC(=O)N(Cc2ccco2)C(=O)/C1=C\c1ccc(-c2ccc(F)cc2)o1`, the Potency was 25.1 µM (active). As to `COC(=O)C1=C(c2ccc(OCc3ccccc3)cc2)C[C@@H]2CC[C@H]1N2C(=O)NCc1ccc(Cl)cc1`, the “activity change, negative = inhibition” value is -23.3%. Still for that read-out and setting: next, `COc1ccc(-n2c(O)c(C(C)=Nc3ccc4c(c3)CCC4)c(=O)[nH]c2=O)cc1`: -16.7%.

Regarding `C[C@@H]1CC[C@@]2(OC1)O[C@H]1C[C@H]3[C@@H]4CC=C5C[C@@H](O)[C@H](O)C[C@]5(C)C4CC[C@]3(C)[C@H]1[C@@H]2C` (stereo partly specified), the Potency was 89.1 µM (active). `Cc1ccc(CN2CCCC(C(=O)c3ccc4c(c3)OCO4)C2)cc1C` (stereo unspecified): the “activity change, negative = inhibition” value is 31.1%.

Regarding `CC1=C(C(=O)Nc2ccccc2)S(=O)(=O)CCO1`, the “activity change, negative = inhibition” value was -0.941%. In the case of `Cc1cc(C(=O)OCC(=O)Nc2c(F)cccc2F)c(C)n1C1CC1`, the “activity change, negative = inhibition” value is -8.46%. On to `CCOC(=O)C1SC2(C(F)(F)C(F)F)CC1(O)c1c(c(OC)c3occc3c1OC)O2` (stereo unspecified), for which the “activity change, negative = inhibition” value is 0.0717%. Consider `CN(C)S(=O)(=O)c1cc(C(=O)N2CCC(C(=O)O)(c3ccccc3)CC2)ccc1Cl`, for which the “activity change, negative = inhibition” value was -13.7%. For the compound `CCN1C(=O)NC(=O)C2(CCCC2)C1=O`, the “activity change, negative = inhibition” value is -7.47%. As for `COc1cccc(N2C(=O)NC(=O)/C(=C\c3ccc([N+](=O)[O-])s3)C2=O)c1`, the Potency was 17.8 µM (active). The same measure, in the same setting: the result for `O=C1NC(=O)N(Cc2ccco2)C(=O)/C1=C\c1cccn1CCOc1ccccc1` reads 79.4 µM (active). On to `CCN1CCN(c2nc3c(c(=O)[nH]2)CCC3)CC1`, for which the “activity change, negative = inhibition” value was -11.4%. Same read-out and setting: next, `O=C(CCCn1c(=O)[nH]c2cc(Cl)ccc2c1=O)N1CCC2(CC1)OCCO2`: -5.01%. For the compound `CCc1ccc(OCC(=O)N2CCN(CC(=O)Nc3ccccc3Cl)CC2)cc1`, the “activity change, negative = inhibition” value is -21.1%. In the case of `CCOC(=O)C1=C(C)OC(N)=C(C(=O)OC)C12C(=O)Nc1ccc(Br)cc12` (stereo unspecified), the “activity change, negative = inhibition” value was -6.19%.

In the case of `O=C1NC(=O)C(C/C=C/c2ccccc2)C(=O)N1`, the “activity change, negative = inhibition” value was -5.62%.

Take `O=C1NC(=O)N(CCc2ccc(F)cc2)C(=O)/C1=C/C=C/c1ccccc1`: the Potency was 50.1 µM (active). As for `Cc1cccc(NC(=O)OC2CN3CCC2CC3)c1` (stereo unspecified), the “activity change, negative = inhibition” value is -12.7%. On the same count and under the same terms, next, `CC1=C(C(=O)Nc2ccccc2)SCCO1`: -19.1%.
